# Assay results from PubChem BioAssay AID1159580 (chemical genetic matrix, 2015).
# Screen size: about 5,500 compounds; about 2,000 (36%) were called active. About 18% were inconclusive and are not listed. Some of the results follow. Unmarked numbers belong to inactive results. No stated cut-off is given here; in the data, active means normalized growth mostly below about 0.91 (no sharp cut-off); inconclusive means no clear call, values can overlap the other calls; inactive means mostly above about 0.92.
# Assay: chemical genetic growth profiling, strain panel (AID 1159580);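 further: tested at 20 µM; growth read once vehicle control cultures reached saturation at 30 °C; 1 = growth at the plate median or of vehicle wells; lower values mean less growth of the strain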
# Conditions: growth OD
smiles,measurement,setting,value
O[C@H]1C=C2CCN3Cc4cc5c(cc4C(C23)[C@@H]1O)OCO5 (stereo partly specified),normalized growth,"S. cerevisiae deletion strains, locus YBR021W, strain FUR4, hits give low values",1.05
same,normalized growth,"S. cerevisiae deletion strains, locus YBR229C, strain ROT2, hits give low values",0.665 (active)
same,normalized growth,"S. cerevisiae deletion strains, locus YCL029C, strain bik1, hits give low values",0.331 (active)
same,normalized growth,"S. cerevisiae deletion strains, locus YDL035C, strain GPR1, hits give low values",0.434 (active)
same,normalized growth,"S. cerevisiae deletion strains, locus YDL074C, strain BRE1, hits give low values",0.485 (active)
same,normalized growth,"S. cerevisiae deletion strains, locus YDL101C, strain DUN1, hits give low values",0.575 (active)
same,normalized growth,"S. cerevisiae deletion strains, locus YDL185W, strain tfp1, hits give low values",0.965
same,normalized growth,"S. cerevisiae deletion strains, locus YDL192W, strain arf1, hits give low values",0.591 (active)
same,normalized growth,"S. cerevisiae deletion strains, locus YDR101C, strain arx1, hits give low values",0.272 (active)
same,normalized growth,"S. cerevisiae deletion strains, locus YDR162C, strain NBP2, hits give low values",0.566 (active)
same,normalized growth,"S. cerevisiae deletion strains, locus YDR318W, strain mcm21, hits give low values",0.466 (active)
same,normalized growth,"S. cerevisiae deletion strains, locus YDR388W, hits give low values",0.514 (active)
same,normalized growth,"S. cerevisiae deletion strains, locus YDR502C, strain sam2, hits give low values",0.412 (active)
same,normalized growth,"S. cerevisiae deletion strains, locus YEL061C, strain CIN8, hits give low values",0.737 (active)
same,normalized growth,"S. cerevisiae deletion strains, locus YER110C, hits give low values",0.573 (active)
same,normalized growth,"S. cerevisiae deletion strains, locus YER155C, strain BEM2, hits give low values",0.87 (active)
same,normalized growth,"S. cerevisiae deletion strains, locus YER167W, strain BCK2, hits give low values",0.5 (active)
same,normalized growth,"S. cerevisiae deletion strains, locus YGL078C, strain dbp3, hits give low values",0.812 (active)
same,normalized growth,"S. cerevisiae deletion strains, locus YGL086W, strain mad1, hits give low values",0.541 (active)
same,normalized growth,"S. cerevisiae deletion strains, locus YGL248W, strain PDE1, hits give low values",0.398 (active)
same,normalized growth,"S. cerevisiae deletion strains, locus YGR078C, strain PAC10, hits give low values",0.615 (active)
same,normalized growth,"S. cerevisiae deletion strains, locus YGR135W, strain pre9, hits give low values",0.459 (active)
same,normalized growth,"S. cerevisiae deletion strains, locus YGR252W, strain gcn5, hits give low values",0.636 (active)
same,normalized growth,"S. cerevisiae deletion strains, locus YHR079C, strain IRE1 (second series), hits give low values",0.38 (active)
same,normalized growth,"S. cerevisiae deletion strains, locus YHR094C, strain hxt1, hits give low values",0.478 (active)
same,normalized growth,"S. cerevisiae deletion strains, locus YHR129C, strain ARP1, hits give low values",0.613 (active)
same,normalized growth,"S. cerevisiae deletion strains, locus YHR200W, strain rpn10, hits give low values",0.549 (active)
same,normalized growth,"S. cerevisiae deletion strains, locus YIL066C, strain RNR3, hits give low values",0.678 (active)
same,normalized growth,"S. cerevisiae deletion strains, locus YIL073C, strain SPO22, hits give low values",0.402 (active)
same,normalized growth,"S. cerevisiae deletion strains, locus YIL125W, strain kgd1, hits give low values",0.857 (active)
same,normalized growth,"S. cerevisiae deletion strains, locus YIR030C, strain dcg1, hits give low values",0.558 (active)
same,normalized growth,"S. cerevisiae deletion strains, locus YJL095W, strain BCK1, hits give low values",0.448 (active)
same,normalized growth,"S. cerevisiae deletion strains, locus YJL134W, strain LCB3, hits give low values",0.757 (active)
same,normalized growth,"S. cerevisiae deletion strains, locus YJL168C, strain set2, hits give low values",0.837 (active)
same,normalized growth,"S. cerevisiae deletion strains, locus YJL187C, strain SWE1 (second series), hits give low values",0.373 (active)
same,normalized growth,"S. cerevisiae deletion strains, locus YJR075W, strain HOC1, hits give low values",0.53 (active)
same,normalized growth,"S. cerevisiae deletion strains, locus YKL009W, strain mrt4, hits give low values",0.858 (active)
same,normalized growth,"S. cerevisiae deletion strains, locus YKL068W, hits give low values",0.953
same,normalized growth,"S. cerevisiae deletion strains, locus YKL085W, strain MDH1 (second series), hits give low values",0.897 (active)
same,normalized growth,"S. cerevisiae deletion strains, locus YKL085W, strain MDH1, hits give low values",0.897 (active)
same,normalized growth,"S. cerevisiae deletion strains, locus YKL190W, strain CNB1, hits give low values",0.659 (active)
same,normalized growth,"S. cerevisiae deletion strains, locus YKR001C, strain vps1, hits give low values",0.558 (active)
same,normalized growth,"S. cerevisiae deletion strains, locus YLR039C, strain RIC1, hits give low values",1.08
same,normalized growth,"S. cerevisiae deletion strains, locus YLR058C, strain SHM2, hits give low values",0.395 (active)
same,normalized growth,"S. cerevisiae deletion strains, locus YLR102C, strain apc9, hits give low values",0.49 (active)
same,normalized growth,"S. cerevisiae deletion strains, locus YLR268W, strain sec22, hits give low values",0.454 (active)
same,normalized growth,"S. cerevisiae deletion strains, locus YLR330W, strain CHS5, hits give low values",0.656 (active)
same,normalized growth,"S. cerevisiae deletion strains, locus YLR342W, strain FKS1 (second series), hits give low values",0.483 (active)
same,normalized growth,"S. cerevisiae deletion strains, locus YLR371W, strain rom2, hits give low values",0.55 (active)
same,normalized growth,"S. cerevisiae deletion strains, locus YLR418C, strain cdc73, hits give low values",0.707 (active)
same,normalized growth,"S. cerevisiae deletion strains, locus YML016C, strain PPZ1, hits give low values",0.632 (active)
same,normalized growth,"S. cerevisiae deletion strains, locus YML032C, strain rad52, hits give low values",0.367 (active)
same,normalized growth,"S. cerevisiae deletion strains, locus YML124C, strain tub3, hits give low values",0.538 (active)
same,normalized growth,"S. cerevisiae deletion strains, locus YMR078C, strain ctf18, hits give low values",0.713 (active)
same,normalized growth,"S. cerevisiae deletion strains, locus YMR223W, strain ubp8, hits give low values",0.33 (active)
same,normalized growth,"S. cerevisiae deletion strains, locus YMR307W, strain GAS1, hits give low values",1.35
same,normalized growth,"S. cerevisiae deletion strains, locus YNL067W, strain RPL9B, hits give low values",0.495 (active)
same,normalized growth,"S. cerevisiae deletion strains, locus YNL128W, strain TEP1, hits give low values",0.466 (active)
same,normalized growth,"S. cerevisiae deletion strains, locus YNL233W, strain BNI4, hits give low values",0.557 (active)
same,normalized growth,"S. cerevisiae deletion strains, locus YNL250W, strain rad50, hits give low values",0.852 (active)
same,normalized growth,"S. cerevisiae deletion strains, locus YNL271C, strain bni1, hits give low values",0.908 (active)
same,normalized growth,"S. cerevisiae deletion strains, locus YNL298W, strain CLA4, hits give low values",0.931
same,normalized growth,"S. cerevisiae deletion strains, locus YNL307C, strain MCK1, hits give low values",0.694 (active)
same,normalized growth,"S. cerevisiae deletion strains, locus YNR052C, strain pop2, hits give low values",0.605 (active)
same,normalized growth,"S. cerevisiae deletion strains, locus YOL006C, strain TOP1, hits give low values",0.726
same,normalized growth,"S. cerevisiae deletion strains, locus YOL012C, strain htz1",2.41 [resistant] (active)
same,normalized growth,"S. cerevisiae deletion strains, locus YOL147C, strain pex11, hits give low values",0.498 (active)
same,normalized growth,"S. cerevisiae deletion strains, locus YOR061W, strain CKA2, hits give low values",0.565 (active)
same,normalized growth,"S. cerevisiae deletion strains, locus YOR069W, strain VPS5, hits give low values",0.657 (active)
same,normalized growth,"S. cerevisiae deletion strains, locus YOR136W, strain idh2, hits give low values",0.731 (active)
same,normalized growth,"S. cerevisiae deletion strains, locus YOR144C, strain elg1, hits give low values",0.47 (active)
same,normalized growth,"S. cerevisiae deletion strains, locus YOR184W, strain ser1, hits give low values",0.545 (active)
same,normalized growth,"S. cerevisiae deletion strains, locus YOR316C, strain cot1, hits give low values",0.599 (active)
same,normalized growth,"S. cerevisiae deletion strains, locus YPL055C, strain LGE1, hits give low values",0.627 (active)
same,normalized growth,"S. cerevisiae deletion strains, locus YPL241C, strain CIN2, hits give low values",0.74 (active)
same,normalized growth,"S. cerevisiae deletion strains, locus YPR119W, strain clb2, hits give low values",0.715 (active)
same,normalized growth,"S. cerevisiae deletion strains, locus YPR141C, strain kar3, hits give low values",0.976
same,normalized growth,"S. cerevisiae deletion strains, locus YPR163C, strain tif3, hits give low values",0.931
same,normalized growth,"S. cerevisiae deletion strains, locus YPR167C, strain met16, hits give low values",0.523 (active)
same,normalized growth,"S. cerevisiae deletion strains, strain wtn01, hits give low values",0.449 (active)
same,normalized growth,"S. cerevisiae strains, strain wild type, hits give low values",0.448 (active)
